We go through 20 compounds from PubChem BioAssay (NCATS).

Inconclusive results are not listed. Active and inactive are the calls of the source. The call rests on the fitted dose curve; in most records, active means well fitted curve in the direction sought with a large enough effect; inconclusive means small, poorly fitted or top-dose-only effect, or another doubt; inactive means no such curve, though single readings can be large; an effect the other way counts as inactive or inconclusive.

Test [1] is described as follows: qHTS of pediatric cancer cell lines to identify multiple opportunities for drug repurposing: Primary screen for SK-N-SH cells (AID 1347098). Further: nearly all actives have a fitted effect of over 65% in size. Further: potency means the concentration at half of the fitted maximal effect. A digest of the protocol: (§1)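 Cells (500-1,000/well) rested 5 h, then received compounds for 48 h; metabolically active cells were measured by CellTiter-Glo luminescence. Final concentrations spanned up to 46 µM (MIPE, 11-point) or 0.59 nM-46 µM (NPC, 8-point) in primary screens, 11-point in follow-ups.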
In general terms: In qHTS, concentration-response curves come from the screen itself.

Test [2] can be described thus: qHTS of pediatric cancer cell lines to identify multiple opportunities for drug repurposing: Primary screen for LAN-5 cells (AID 1347100). Further: potency means the concentration at half of the fitted maximal effect. A digest of the protocol:
(§2)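 Viability after 48 h compound treatment at 37C, 500-1,000 cells/well, read as ATP luminescence with CellTiter-Glo. Primary screens used 11-point (MIPE, 0.78 nM-46 µM) or 8-point (NPC, 0.59 nM-46 µM) final concentrations; follow-up screens used 11-point dilutions.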

Test [3] can be described thus: qHTS of pediatric cancer cell lines to identify multiple opportunities for drug repurposing: Primary screen for Rh18 cells (AID 1347102). Further: nearly all actives have a fitted effect of over 65% in size. Further: potency means the concentration at half of the fitted maximal effect. The method, boiled down: as §2
A short description of test [4]: qHTS of pediatric cancer cell lines to identify multiple opportunities for drug repurposing: Primary screen for BT-12 cells (AID 1347101). Further: nearly all actives have a fitted effect of over 25% in size. Further: potency means the concentration at half of the fitted maximal effect. A digest of the protocol: as §1
Test [5] is described as follows: qHTS of pediatric cancer cell lines to identify multiple opportunities for drug repurposing: Primary screen for RD cells (AID 1347104). Further: nearly all actives have a fitted effect of over 55% in size. Further: potency means the concentration at half of the fitted maximal effect. The method, boiled down:
(§3)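 Plated cells (500-1,000 per well, growth media) were allowed to settle for 5 hours, treated with compound dilutions for 48 hours, then lysed with CellTiter-Glo for 15 min at room temperature before luminescence reading.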

Test [6] is described as follows: qHTS of pediatric cancer cell lines to identify multiple opportunities for drug repurposing: Primary screen for MG 63 (6-TG R) cells (AID 1347105). Further: nearly all actives have a fitted effect of over 50% in size. Further: potency means the concentration at half of the fitted maximal effect. The method, boiled down: as §3
The nature of test [7]: qHTS of pediatric cancer cell lines to identify multiple opportunities for drug repurposing: Primary screen for Rh30 cells (AID 1347107). Further: nearly all actives have a fitted effect of over 75% in size. Further: potency means the concentration at half of the fitted maximal effect. The method, boiled down:
as §2

The nature of test [8]: qHTS of pediatric cancer cell lines to identify multiple opportunities for drug repurposing: Primary screen for OHS-50 cells (AID 1347103). Further: nearly all actives have a fitted effect of over 40% in size. Further: potency means the concentration at half of the fitted maximal effect. A digest of the protocol:
as §1

Test [9] is described as follows: qHTS of pediatric cancer cell lines to identify multiple opportunities for drug repurposing: Primary screen for control Hh wild type fibroblast cells (AID 1347106).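 Further: series mostly up to about 46 µM; a drop in luminescence marks cytotoxicity and a rise apparent proliferation; nearly all actives have a fitted effect of over 55% in size.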 A digest of the protocol:
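Cells (500-1,000/well) in growth media were settled 5 h at 37 degrees C, then given compounds for 48 h. Viability was read as CellTiter-Glo luminescence. Primary runs used MIPE at 11 points (0.78 nM-46 µM) and NPC at 8 points (0.59 nM-46 µM); follow-ups used 11 points.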

A short description of test [10]: qHTS of pediatric cancer cell lines to identify multiple opportunities for drug repurposing: Primary screen for NB1643 cells (AID 1347099). Further: nearly all actives have a fitted effect of over 50% in size. Further: potency means the concentration at half of the fitted maximal effect. A digest of the protocol: as §3

With `O=C(Nc1cc(Cl)cc2c1[nH]c1cnccc12)c1cccnc1`, in test [1], the Potency is 24.1 µM (active). Further, the Potency result in test [2] and in test [3] was “inactive” in each case.
Regarding `CON=C(C(=O)N[C@@H]1C(=O)N2C(C(=O)OCOC(=O)C(C)(C)C)=C(C=Cc3scnc3C)CS[C@H]12)c1csc(N)n1`, the Potency entry in [1], in test [2], in [4], in test [3], in [5] and in [6] was “inactive” in each case. Besides, in test [7], the Potency result was “inactive”.
As to `COc1cc(Nc2ncc(F)c(Nc3ccc4c(n3)NC(=O)C(C)(C)O4)n2)cc(OC)c1OC`, the Potency result in test [1], in test [4] and in test [9] was “inactive” throughout. Further, the Potency in [8] was 0.544 µM (active).
On to `CS(=O)(=O)N(Cc1ccco1)CC(O)Cn1c2ccccc2c2ccccc21` (stereo not given), for which the Potency result in test [1], in [2], in test [3], in [6] and in test [9] was “inactive” throughout.
As to `CC(C)C(=O)Oc1ccc(CO)cc1[C@H](CCN(C(C)C)C(C)C)c1ccccc1`, the Potency entry in test [1], in test [2], in [4], in [3], in [5] and in [6] was “inactive” in each case. In addition, the Potency entry in [9] and in test [7] was “inactive” throughout.
With `COC[C@@H](c1ccc(C(F)(F)F)cc1)N1CCN(C2(C)CCN(C(=O)c3c(C)ncnc3C)CC2)C[C@H]1C`, in test [1], the Potency is 5.41 µM (active). For the same compound, the Potency result in test [4], in [3], in test [5] and in [7] was “inactive” throughout.
As for `CN(C)Cc1cccc(N=C(c2ccccc2)c2c(O)[nH]c3cc(C(=O)N(C)C)ccc23)c1`, the values for the Potency in test [1], in test [4] and in test [8] were 21.5 µM (active), 6.85 µM (active) and 17.2 µM (active), respectively.
With `COC(=O)N[C@H](C(=O)N1CCC[C@@H]1c1ncc(-c2ccc(-c3ccc(-c4cnc([C@@H]5CCCN5C(=O)[C@@H](NC(=O)OC)C(C)C)[nH]4)cc3)cc2)[nH]1)C(C)C`, the Potency result in [1] and in test [9] was “inactive” in each case. Moreover, the Potency in test [2] was 26.4 µM (active); in [4] it was 34.3 µM (active); in test [3], 23.5 µM (active); in [5] it was 33.2 µM (active).
Turning to `c1ccc2c(Cc3c[nH]c4ccccc34)c[nH]c2c1`, the Potency in [1] was 9.61 µM (active); in test [2] it was 23.5 µM (active); in test [5] it was 14.8 µM (active); in test [6] it was 5.9 µM (active).
With `NC(=O)NN=Cc1ccc([N+](=O)[O-])o1`, the Potency result in test [1], in [3], in [8], in [5], in test [6] and in test [9] was “inactive” throughout. For the same compound, in test [7], the Potency result was “inactive”.
Turning to `O=C(O)c1cc(O)c2c(c1)C(=O)c1cccc(O)c1C2=O`, the Potency entry in test [1], in test [2], in test [4], in test [3], in [5] and in [9] was “inactive” each time.
For the compound `O=C(O)[C@H]1O[C@H](Oc2cc3oc(-c4ccccc4)cc(=O)c3c(O)c2O)[C@H](O)[C@@H](O)[C@H]1O`, in test [10], the Potency was 0.118 µM (active). Further, the Potency result in [2], in test [4], in test [5], in [6] and in [9] was “inactive” in each case.
Take `Clc1ccc(C(c2ccc(Cl)cc2)n2cc[n+](CC(OCc3ccc(Cl)cc3Cl)c3ccc(Cl)cc3Cl)c2)cc1` (stereo not given): the Potency in test [10] is 23.5 µM (active); in test [2], 18.7 µM (active); in test [4], 21.7 µM (active); in test [3] it was 23.5 µM (active); in test [8] it was 17.2 µM (active); in test [5], 33.2 µM (active). In addition, the Potency is 23.5 µM (active) in test [6] and 18.7 µM (active) in test [7].
On to `CCN(CC)CCNC(=O)c1ccc(N)cc1`, for which the Potency entry in test [10], in test [2], in test [4], in test [3], in test [8] and in test [5] was “inactive” in each case. Further, the Potency result in [6] and in test [7] was “inactive” throughout.
`O=C(OCC#CCSc1nnc(-c2cccc3ccccc23)o1)c1cc2ccccc2s1`: the Potency entry in test [10], in [2], in test [4], in test [3], in test [8] and in test [5] was “inactive” in each case. The Potency entry in test [6], in [9] and in test [7] was “inactive” each time.
Take `CCc1ccc(OCc2ccccc2C(=O)Nc2ccc3nc(C)cc(N)c3c2)cc1`: the Potency in [10] is 8.33 µM (active); in [2], 8.33 µM (active); in test [4], 9.68 µM (active); in test [3], 8.33 µM (active); in test [8], 3.43 µM (active); in test [5] it was 5.9 µM (active). For the same compound, the Potency in test [6] was 7.43 µM (active); in [7], 11.8 µM (active).
`Cc1nnc(C(C)C)n1C1C[C@H]2CC[C@@H](C1)N2CC[C@H](NC(=O)C1CCC(F)(F)CC1)c1ccccc1` (stereo not given in full): in test [10], the Potency is 18.7 µM (active). In addition, the Potency entry in test [2], in [4], in [3], in [8], in test [6] and in test [9] was “inactive” each time. Moreover, the Potency result in test [7] is “inactive”.
On to `O=C(NC1CCOCC1)c1ccc(-c2cc(-c3cn[nH]c3-c3ccccn3)ccn2)cc1`, for which the Potency result in test [10], in [2], in [4], in [3], in [8] and in test [5] was “inactive” in each case. The Potency entry in test [6], in test [9] and in test [7] was “inactive” throughout.
Take `OC[C@H]1O[C@@H](Oc2cc(O)cc(C=Cc3ccc(O)cc3)c2)[C@H](O)[C@@H](O)[C@H]1O`: the Potency result in test [10], in test [2], in [4], in test [3], in test [5] and in [6] was “inactive” throughout. Also, the Potency entry in test [9] and in [7] was “inactive” in each case.
For the compound `O=c1c(-c2ccc(O)cc2)coc2cc(O)ccc12`, the Potency result in test [10], in test [2], in test [4], in test [3], in test [8] and in test [5] was “inactive” in each case. The Potency entry in test [6] and in [7] was “inactive” each time.
